Hits are enriched below; roughly 2.7% of the tested compounds scored in any of these assays.
KDM5B inh: inhibitors of human KDM5B histone demethylase; Q9UGL1; KDM5B demethylase, FDH-coupled NADH fluorescence (FDH is formaldehyde dehydrogenase); Potency, µM (top dose mostly 57.7 µM), hits mostly inhibitors; 220,000 tested, 2.6% active; AID 1347165; further: potency means the concentration at half of the fitted maximal effect; 0% is about no effect; nearly all actives have a fitted effect of over 70% in size
Target sequence (Q9UGL1 whole entry, looked up): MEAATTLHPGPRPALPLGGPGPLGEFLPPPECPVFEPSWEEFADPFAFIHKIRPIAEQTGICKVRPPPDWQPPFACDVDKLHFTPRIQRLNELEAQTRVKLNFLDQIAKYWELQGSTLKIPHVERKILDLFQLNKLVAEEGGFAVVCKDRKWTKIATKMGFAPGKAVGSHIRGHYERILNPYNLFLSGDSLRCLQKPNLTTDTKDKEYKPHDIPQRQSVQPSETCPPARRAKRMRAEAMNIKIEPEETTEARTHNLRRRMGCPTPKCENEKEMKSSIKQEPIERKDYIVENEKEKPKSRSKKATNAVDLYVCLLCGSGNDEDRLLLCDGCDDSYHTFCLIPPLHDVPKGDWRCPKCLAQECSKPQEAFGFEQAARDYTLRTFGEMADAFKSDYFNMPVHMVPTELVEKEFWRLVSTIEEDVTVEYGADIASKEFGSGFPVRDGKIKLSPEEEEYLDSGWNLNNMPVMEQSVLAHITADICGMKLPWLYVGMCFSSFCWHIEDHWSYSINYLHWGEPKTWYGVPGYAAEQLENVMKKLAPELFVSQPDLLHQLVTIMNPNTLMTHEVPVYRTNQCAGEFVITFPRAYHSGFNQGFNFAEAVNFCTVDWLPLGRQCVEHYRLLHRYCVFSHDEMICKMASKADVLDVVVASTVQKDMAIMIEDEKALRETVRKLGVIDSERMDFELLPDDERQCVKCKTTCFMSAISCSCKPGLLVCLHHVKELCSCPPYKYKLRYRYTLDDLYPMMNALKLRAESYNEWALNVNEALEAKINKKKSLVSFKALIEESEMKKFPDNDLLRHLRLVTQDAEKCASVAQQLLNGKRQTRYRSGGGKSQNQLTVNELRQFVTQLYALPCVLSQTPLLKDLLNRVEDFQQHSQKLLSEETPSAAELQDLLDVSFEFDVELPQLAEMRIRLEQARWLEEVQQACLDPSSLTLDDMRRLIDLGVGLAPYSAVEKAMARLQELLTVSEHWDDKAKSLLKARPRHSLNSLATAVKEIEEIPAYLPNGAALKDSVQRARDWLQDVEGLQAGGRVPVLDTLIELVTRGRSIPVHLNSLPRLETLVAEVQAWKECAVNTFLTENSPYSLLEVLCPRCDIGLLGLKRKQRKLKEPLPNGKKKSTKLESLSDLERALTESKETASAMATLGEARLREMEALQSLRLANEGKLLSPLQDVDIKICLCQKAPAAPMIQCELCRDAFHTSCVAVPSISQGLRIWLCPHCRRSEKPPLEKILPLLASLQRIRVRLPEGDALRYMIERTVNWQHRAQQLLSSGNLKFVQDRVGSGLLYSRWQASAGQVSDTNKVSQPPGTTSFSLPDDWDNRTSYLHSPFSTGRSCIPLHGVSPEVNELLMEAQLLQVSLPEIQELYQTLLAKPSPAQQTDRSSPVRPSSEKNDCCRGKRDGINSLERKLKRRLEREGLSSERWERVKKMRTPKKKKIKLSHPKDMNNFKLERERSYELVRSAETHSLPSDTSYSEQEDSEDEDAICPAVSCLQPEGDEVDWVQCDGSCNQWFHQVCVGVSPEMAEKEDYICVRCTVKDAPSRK
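Here, H3K4me3 peptide (12.5 µM in substrate mix) is demethylated by KDM5BΔAP, 200 nM final, after 10 min compound exposure. Formaldehyde product is coupled through FDH (0.25 U/mL in mix) to NADH fluorescence; 30-min ΔRFU feeds dose-response curves.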
IP6K1 inh: blocks human inositol hexakisphosphate kinase 1; AID 1645851; 140,000 tested, 0.81% active; Q92551; activity change, % (series mostly up to about 58 µM); IP6K1 kinase, ADP-Glo luminescence, 2 h; stronger effect = lower value; in the data active means activity change below about -25%; further: on the % scale 0 is the no-effect control and ±100 the full control effect
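ADP-Glo luminescence measures ADP made by human IP6K1 during a 2 h RT reaction with ATP/IP6 (mix at 1.3 mM/130 uM); top library doses 57.5 and 19.1 uM final.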
IP6K1 conf: confirmation of human IP6K1 inhibitors; shares compounds with IP6K1 inh; recombinant IP6K1 kinase, ADP-Glo luminescence, 2 h; Potency, µM (top dose mostly 49 µM), inactives show at the top dose activity change, negative = inhibition, actives largely listed as inhibitors; 1,200 tested, 13% active; AID 1645852; further: potency means the concentration at half of the fitted maximal effect; on the % scale 0 is the no-effect control and ±100 the full control effect; nearly all actives have a fitted effect of over 65% in size
The depositor's hits bear a star; i = inactive; ? = inconclusive; / = not tested or not shown; [ ] = remark or other dose. Unless noted, the call rests on the fitted dose curve; in most records, active means well fitted inhibition curve with a large enough effect; inconclusive means small, poorly fitted or top-dose-only effect; inactive means no such curve, though single readings can be large or run the other way.

SMILES	KDM5B inh	IP6K1 inh	IP6K1 conf
CN(C)C(=O)c1cc(-c2ccc(Cl)cc2)cn1C	i	-33*	?
O=Cc1cccc(-c2cccc(C(F)(F)F)c2)c1	i	-36*	?
CS(=O)(=O)N1CCC(OC2CCN(C(=O)Nc3ccccc3F)CC2)CC1	i	-3	/
Cc1ccc(Nc2nnc(SCc3nnc(C(C)(C)C)o3)s2)cc1	i	/	/
O=C1[C@H]2CN(Cc3ccc(F)cc3)C[C@H]2C(=O)N1CCN1CCc2ccccc2C1	?	8	/
C#CCNC(=O)c1cc(-c2ccc(Cl)cc2)nc2c1cnn2C	/	-8	/
O=c1[nH]c2ccc(-c3csc(NC4CCCC4)n3)cc2[nH]1	i	/	/
COc1ccc(C2C(C#N)=C(N)N(c3c(F)cccc3F)C3=C2C(=O)CCC3)cc1OC (stereo unspecified)	i	/	/
CC(C)CCNc1nc(C(=O)OC(C)C(N)=O)cs1 (stereo unspecified)	i	/	/
Cc1nnc2ccc(N3CCN(C(=O)c4ccc(C(F)(F)F)cc4)CC3)nn12	/	9	/
Cc1cccc(C(=O)NC(c2cccnc2)c2cc(C)ccc2C)c1 (stereo unspecified)	i	/	/
CCOC(=O)N1CCN(Cc2nc3cc(NC(=O)c4ccccc4Cl)ccc3n2C(C)C)CC1	?	-25*	-12%
O=C(c1ccc2cc[nH]c2c1)N1CCN(C(=O)c2nnn3c2COC(c2ccccc2)C3)CC1 (stereo unspecified)	?	0	/
O=C(c1ccc2c(c1)OCO2)N1CC2(C1)C(=O)Nc1ccccc12	i	-16	/
O=C(NCc1ccnc2[nH]ccc12)c1ccccc1	i	1	/
CC(CC(=O)Nc1ccc(F)cc1F)n1ccnc1 (stereo unspecified)	i	/	/
CCOC(=O)c1ccc(NC(=O)Cc2ccc(-n3c(CC)nc4cccnc43)cc2)cc1	i	-45*	?
C=Cc1cc(O)cc2nc(-c3ccc(O)c(F)c3)oc12	/	-28*	?
CC(C)[C@H](CO)Nc1nc(Nc2ccc(C(=O)O)c(Cl)c2)c2ncn(C(C)C)c2n1	/	-14	-6%[18.9 µM]
COc1ccc(C(=O)NCc2nnc3ccc(-c4ccc(F)cc4)nn23)c(OC)n1	?	22	/
CC(NC(=O)c1ccccc1F)c1cc2ccccc2o1 (stereo unspecified)	i	/	/
CC1CCN(C(=O)CCc2nc(C3CCCN3C(=O)NC(C)C)no2)CC1 (stereo unspecified)	/	5	/
O=C(Nc1ncc([N+](=O)[O-])s1)c1ccccc1O	/	-31*	?
c1ccc(-c2nnc3n2CCN(Cc2cn(-c4ccccc4)nn2)CC3)cc1	i	1	/
CC1CCN(c2ccc(-c3cccc(N)c3)nn2)CC1	i	-44*	?
SMILES	KDM5B inh	IP6K1 inh	IP6K1 conf
O=C1NCCN2CC3(CCN(C(=O)Nc4ccccc4)CC3)CC12 (stereo unspecified)	?	5	/
O=C(NCc1ccc(Cl)cc1)c1c[nH]c2ncccc12	i	-7	/
Cc1ccc(-c2nnc3ccc(NCCc4ccccn4)nn23)nc1	?	-16	/
COCCN1CCNc2cc(Nc3ccc(N4CCOCC4)cc3)ncc2C1	?	-17	/
CC(NC(=O)c1ccc(CS(C)(=O)=O)cc1)c1ccc(F)cc1 (stereo unspecified)	i	/	/
Cc1ccccc1-c1noc(CN2CCC(O)CC2)n1	i	/	/
CN[C@H](CC(C)C)C(=O)N[C@H]1C(=O)N[C@@H](CC(N)=O)C(=O)N[C@H]2C(=O)N[C@H]3C(=O)N[C@H](C(=O)N[C@H](C(=O)O)c4cc(O)cc(O)c4-c4cc3ccc4O)[C@H](O[C@H]3C[C@](C)(N)[C@@H](O)[C@H](C)O3)c3ccc(c(Cl)c3)Oc3cc2cc(c3O[C@@H]2O[C@H](CO)[C@@H](O)[C@H](O)[C@H]2O[C@H]2C[C@](C)(NCc3ccc(-c4ccc(Cl)cc4)cc3)[C@@H](O)[C@H](C)O2)Oc2ccc(cc2Cl)[C@H]1O	/	-32*	?
CN(c1ccccc1)c1ccc2nnc(-c3cc(C(=O)NC4CCC(O)CC4)ccn3)n2n1 (stereo unspecified)	i	-6	/
CCN(CC)S(=O)(=O)c1ccc(N)c(N)c1	i	/	/
COc1ccc(C(C)NC(=O)CC(C)(C)C)cc1OC (stereo unspecified)	i	/	/
COc1ccc(-c2csc(NC(=O)Cn3cnc4c3c(=O)n(C)c(=O)n4C)n2)c2ccccc12	i	/	/
CC(C)Cc1ccc(C(C)C(=O)NC(c2ccccc2)c2ccccc2)cc1 (stereo unspecified)	i	/	/
CCOC(=O)CN(C(=O)CC1CCCC1)[C@H]1C[C@H]2CCOC[C@H]2C1	/	-8	/
COc1cc(C2c3c(oc4ccccc4c3=O)C(=O)N2c2nnc(C(C)C)s2)cc(OC)c1OC (stereo unspecified)	i	-26*	6%
COc1ccc(Nc2cc3c(cn2)NCCN(Cc2ccccc2)C3)cn1	?	-25*	-18%
COc1cc(C(=O)NC2CCN(c3cc(-c4cccs4)[nH]n3)C2)cc(OC)c1OC (stereo unspecified)	?	-10	/
CC1=C(C(=O)OC2CCCCCC2)C(c2c(Cl)cccc2Cl)CC(=O)N1 (stereo unspecified)	i	14	/
Nc1ccc(C(=O)O)c(O)c1	/	-74*	14%
CC(=O)c1ccc(N2CCN(C(=O)c3cn(-c4ccccc4)nc3-c3cccnc3)CC2)cc1	i	/	/
CSc1ccc(CCNC(=O)Cn2nc(C)n3c(cc4sccc43)c2=O)cc1	i	-80*	-2%
CN1C(=O)N[C@H](Cc2c[nH]c3c(Cl)cccc23)C1=O	/	/	-5%
COc1cccc(-c2cc(C(=O)N3CCCC3)c3cnn(C)c3n2)c1	/	0	/
Cc1ccccc1Nc1nc(N)nc(CSCc2ccc(C#N)cc2)n1	i	/	/
COc1ccc(-n2nc(C(=O)NCC(=O)N3CCN(c4ccccn4)CC3)c3ccccc3c2=O)c(OC)c1	i	/	/
Cc1c(C(=O)N(Cc2ccccc2F)C2CCS(=O)(=O)C2)oc2ccccc12 (stereo unspecified)	i	-61*	-21%
SMILES	KDM5B inh	IP6K1 inh	IP6K1 conf
COc1cccc(NC(=O)O[C@@H]2CO[C@H]3[C@@H]2OC[C@@H]3Nc2nccc(-c3ccc(-c4ccccc4)cc3)n2)c1	?	4	/
Clc1ccccc1-c1nc(-c2ccncc2)no1	/	-25*	?
Cc1cccc(-c2noc([C@@H]3Cc4nc[nH]c4CN3C(=O)c3ccc(F)cc3)n2)c1	i	-14	/
CC1(COc2cccnc2)COc2ccc(C(=O)Nc3ccc4[nH]ccc4c3)cc2N1 (stereo unspecified)	i	-10	/
O=Nc1c(-c2c(O)[nH]c3ccccc23)[nH]c2ccccc12	/	/	1%
Cc1ccc(S(=O)(=O)Nc2cccc(-c3cn4cccc(C)c4n3)c2)cc1	i	-26*	-2%
Cc1ccc(-n2ncc(C(=O)Nc3ccc4c(c3)OCCO4)c2C2CCN(C(=O)OC(C)(C)C)CC2)cc1	i	-26*	11%
COc1ncccc1-c1cnc2[nH]cc(CC(=O)NC3CC3)c2c1	?	-16	/
CC(C)c1ccc(OCc2cc(=O)n3c(-c4ccccc4)csc3n2)cc1	?	-31*	-7%
COc1cccc(CNC(=O)Nc2cccc(-c3ccc(N4CCOCC4)nn3)c2)c1	i	-39*	?
O=C(NCc1ccccc1)c1nc2c(o1)CCN(Cc1ccc(F)cc1)CC2	i	5	/
Oc1ccc(-c2nc(C3CC3)nc3c2CN(Cc2ccc(C(F)(F)F)cc2)CC3)cc1	?	-5	/
Cc1cc(C)cc(-c2ccc(CN3CCCC(NC(=O)c4ccccn4)C3)cc2)c1 (stereo unspecified)	/	2	/
C=CCN1C[C@@H]2C[C@@H](C(=O)NC)N(C(=O)Cc3ccccc3)c3cccc(c32)C1=O	/	0	/
O=C(Cc1ccccc1)Nc1sc2c(c1C(=O)Nc1cccc(Cl)c1)CCCCC2	i	-29*	3%

Bioassay records deposited in PubChem BioAssay by National Center for Advancing Translational Sciences (NCATS).
